Activity calls are given as the source filed them.

Experiment [1] is described as follows: A549 cell viability effects, profiling panel, calcein-AM fluorescence, 48 h, basal (AID 1162). The following applies: higher = more signal.
Experiment [2] can be described thus: adipocyte viability effects, profiling panel, cell-based, 3T3-L1 adipocytes, calcein-AM fluorescence, 48 h, basal (AID 1163). The following applies: 3T3-L1 adipocytes viability, higher = more signal.
Experiment [3] is described as follows: HepG2 cell viability effects, profiling panel, calcein-AM fluorescence, 48 h, basal (AID 1164). The following applies: higher = more signal.
Experiment [4] can be described thus: MM1S cell viability effects, profiling panel, calcein-AM fluorescence, 48 h, basal (AID 1165).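 Note: viability of MM1S multiple myeloma cells under basal unstimulated conditions.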 As to conditions: higher = more signal.
Experiment [5] in a line: basal RPMI8226 viability, no added stimulus, profiling panel, cell-based, calcein-AM fluorescence, 48 h, PK04 Diversity Set (AID 1166).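 Note: cells grown under basal conditions without added stimulus.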 As to conditions: RPMI8226 myeloma viability, higher = more signal.
Experiment [6] in a line: basal HepG2 mitochondrial membrane potential changes, profiling panel, cell-based, JC-1 fluorescence, 24 h, 100 nL compound (AID 1167). As to conditions: higher = more signal.
Experiment [7] can be described thus: basal 3T3-L1 adipocyte mitochondrial potential changes, profiling panel, cell-based, JC-1 fluorescence, 3T3-L1 adipocytes, 24 h, 100 nL compound (AID 1168). As to conditions: JC-1 mitochondrial fluorescence, higher = more signal, called active from +8 up or from −8 down.
Experiment [8] is described as follows: basal RPMI8226 mitochondrial membrane potential changes, profiling panel, cell-based, JC-1 fluorescence, 24 h, 100 nL compound (AID 1169). The following applies: RPMI8226 myeloma, JC-1 mitochondrial potential fluorescence, higher = more signal.
Experiment [9] is described as follows: basal MM1S mitochondrial membrane potential changes, profiling panel, cell-based, JC-1 fluorescence, 24 h, 100 nL compound (AID 1170). As to conditions: higher = more signal.
Experiment [10] in a line: A549 lung cancer cell viability effects, profiling panel, resazurin fluorescence, 24 h, PK04 Diversity Set (AID 1171). The following applies: higher = more signal, called active from +8 up or from −8 down.
Note: test concentration not given here.

`C=C(COC)C(=O)CC[C@H](OC(=O)c1cccnc1)c1ccc(OCCO)cc1`: the z-score in [1] is 0.369; in experiment [2] it was 0.0993; in experiment [3], 0.143; in experiment [4], -1.93; in experiment [5], -0.418; in [6] it was -1.02. Also, the z-score is -0.351 (inactive) in [7], 0.878 in experiment [8], -0.0164 in [9] and -0.552 (inactive) in experiment [10].
With `COCCCN1C(=O)[C@@]2(c3ccc([N+](=O)[O-])cc3)CC(=O)N(CC34CC5CC(CC(C5)C3)C4)[C@@H]2c2ccc(CO)cc21`, the z-score in [1] was 0.555; in experiment [2] it was -0.731; in [3], 1.07; in experiment [4] it was 0.657; in experiment [5], 1.12; in [6] it was 0.722. Besides, the z-score is 0.0634 (inactive) in experiment [7], 0.25 in experiment [8], -1.87 in experiment [9] and -1.25 (inactive) in experiment [10].
As for `C=CCC(OC(C)=O)[C@@H]1[C@@H](N(Cc2cc3ccccc3o2)C(=O)Cc2ccc(OC)cc2)c2cc(OCCCO)ccc2N1C(=O)c1ccc2ccccc2n1` (stereo not given in full), the z-score in experiment [1] is 0.542; in experiment [2], 1.46; in experiment [3] it was 1.26; in [4], 0.307; in experiment [5] it was -1.63; in experiment [6] it was 2.31. The z-score in [7] is -0.106 (inactive); in experiment [8], -0.617; in experiment [9], 0.576; in experiment [10], -0.719 (inactive).
Turning to `CN(C)CCCCNC(=O)[C@H]1C[C@H]2C(=O)N3CCC[C@H]3C(=O)N2[C@H]1c1cccc(OCCO)c1`, the z-score is -0.893 in [1]; -0.0471 in experiment [2]; -0.458 in experiment [3]; 0.123 in experiment [4]; 0.291 in experiment [5]; -1.05 in [6]. In addition, the z-score is 0.119 (inactive) in experiment [7], 0.712 in experiment [8], 0.0655 in [9] and 0.677 (inactive) in experiment [10].
Take `CC1CC/C=C\[C@H]2OC34C=CCN(Cc5ccccc5)C(=O)[C@H]3N(CCCCCCO)C(=O)[C@@H]4C2C(=O)O1` (stereo not given in full): the z-score was 1.3 in [1]; 0.221 in [2]; 0.881 in [3]; 1.41 in experiment [4]; 0.0497 in experiment [5]; 0.0727 in experiment [6]. Also, the z-score in experiment [7] is -0.0479 (inactive); in [8] it was 0.62; in experiment [9], 1.34; in [10], 0.919 (inactive).
For `O=C1N(Cc2ccccc2)c2ccccc2C[C@@]12COC(c1ccc(OCCCO)cc1)=N2`, the z-score in experiment [1] was -0.633; in [2], 0.629; in experiment [3] it was -0.409; in experiment [4], -2.94; in experiment [5] it was -1.19; in experiment [6] it was -1.08. Further, the z-score in experiment [7] was -0.382 (inactive); in [8] it was -0.907; in [9], -0.589; in [10] it was 1.41 (inactive).
On to `N#Cc1ccc(C(O)C2C=CC3C(=O)NC(=O)C3N2Nc2ccc(Cl)cc2Cl)cc1` (stereo not given), for which the z-score in experiment [1] was -0.918; in experiment [2] it was 0.325; in experiment [3] it was -0.726; in experiment [4], -0.399; in experiment [5] it was -0.408; in experiment [6], -1.35. Besides, the z-score in experiment [7] is -1.05 (inactive); in experiment [8], -0.356; in [9], 0.153; in [10], -0.123 (inactive).
`CN(C)CCCC[C@@H]1NC(=O)[C@@H]2C[C@H](C(=O)NCCCCCCNC(=O)CS)[C@H](c3ccc(O)cc3)N2C1=O`: the z-score in experiment [1] is -0.121; in experiment [2], -0.145; in experiment [3], 0.548; in experiment [4], -0.0172; in experiment [5] it was 0.381; in experiment [6], -0.175. The z-score is 0.207 (inactive) in experiment [7], -0.223 in experiment [8], -0.136 in experiment [9] and 0.579 (inactive) in experiment [10].
Take `COC(=O)C(CC#Cc1ccc2c(c1)[C@]1(C(=O)N2)[C@H](C(=O)NC[C@H](O)c2ccccc2)[C@H]2C(=O)O[C@H](c3ccccc3)[C@H](c3ccccc3)N2[C@@H]1c1ccccc1OCCO)C(=O)OC`: the z-score in experiment [1] is -0.101; in [2], 1.14; in experiment [3], -0.272; in experiment [4] it was -3.29; in experiment [5], -4.57; in experiment [6] it was -0.0353. Also, the z-score in experiment [7] was 1.82 (inactive); in [8], -1.16; in experiment [9] it was -2.1; in [10], 0.422 (inactive).
With `COC(=O)C(CC#Cc1ccc2c(c1)[C@]1(C(=O)N2)[C@H](c2ccccc2OCCO)N2[C@H](c3ccccc3)[C@H](c3ccccc3)OC(=O)[C@H]2[C@@H]1C(=O)N1CCc2cc(OC)c(OC)cc2C1)C(=O)OC`, the z-score in [1] was 0.734; in experiment [2], -0.19; in experiment [3], 2.08; in experiment [4], 0.857; in [5] it was -0.0217; in experiment [6], -0.112. For the same compound, the z-score in [7] is 2.3 (inactive); in [8], -0.941; in [9], -1.47; in experiment [10], -0.63 (inactive).
Regarding `CN(C)CCCNC(=O)[C@@]1(Cc2ccccc2I)c2ccccc2C(=O)N(C2CCCCC2)[C@H]1c1ccc(CO)cc1`, the z-score was -4.29 in [1]; -0.546 in experiment [2]; -5.11 in experiment [3]; -3.78 in experiment [4]; -4.34 in experiment [5]; -2.13 in experiment [6]. Also, the z-score in experiment [7] is 2.14 (inactive); in experiment [8], -1.01; in [9] it was -2.49; in [10], -6.91 (inactive).
For `CC(C)c1nc2cc(Br)ccc2c(=O)o1`, the z-score in [1] was -0.374; in [2], 0.124; in experiment [3] it was -1.32; in experiment [4], 0.345; in experiment [5], -0.262; in [6] it was -0.0593. The z-score in experiment [7] was 0.316 (inactive); in [8], 0.593; in experiment [9], -0.259; in experiment [10], 0.0924 (inactive).
As to `CCCCC(O)C1C=CC2C(=O)N(c3ccccc3)C(=O)C2N1Nc1ccc(C#N)cc1` (stereo not given), the z-score is 0.233 in experiment [1]; 0.15 in [2]; 1.2 in experiment [3]; 0.105 in [4]; 0.0528 in experiment [5]; -0.622 in experiment [6]. The z-score in experiment [7] is -1.19 (inactive); in experiment [8], -0.0799; in [9] it was -0.0525; in experiment [10], -0.151 (inactive).
In the case of `COc1ccc([Si](C)(C)[C@@H]2[C@@H](CC(=O)N(CCO)Cc3ccccc3)O[C@]3(C(=O)N(Cc4ccc(I)cc4)c4ccccc43)[C@H]2C)cc1`, the z-score in experiment [1] was -1.14; in [2], 0.909; in experiment [3], -1.59; in experiment [4] it was -2.54; in experiment [5], -4.17; in experiment [6], 1.17. In addition, the z-score in experiment [7] was 0.448 (inactive); in experiment [8], -1.2; in experiment [9], -0.732; in experiment [10], -2.88 (inactive).
As for `CC(=O)c1ccc(C(O)C2C=CC3C(=O)N(c4ccccc4)C(=O)C3N2Nc2ccc(C(C)C)cc2)cc1` (stereo not given), the z-score in [1] is -0.301; in experiment [2], -1.69; in [3], 0.123; in experiment [4] it was -1.1; in [5] it was -0.994; in experiment [6], -2.03. For the same compound, the z-score in experiment [7] was -1.56 (inactive); in experiment [8], -0.293; in experiment [9] it was -1.29; in experiment [10], -0.532 (inactive).

The values are drawn from PubChem BioAssay.
